Source: PubChem BioAssay AID686978 (National Center for Advancing Translational Sciences (NCATS), 2013)
“And” between values parts separate entries of the source, which are not always exact repeats. Equal values may be shown once. The campaign covered roughly 420,000 compounds. About 64,000 (15%) were called active. About 27% were inconclusive and are not listed. Only a selection was taken, and actives are over-represented in it overall. A number with no mark means an inactive call. The call rests on the fitted dose curve; in most records, active means well fitted inhibition curve with a large enough effect; inconclusive means small, poorly fitted or top-dose-only effect; inactive means flat fitted curve, though single readings scatter.

Experiment: qHTS for Inhibitors of human tyrosyl-DNA phosphodiesterase 1 (TDP1): qHTS in cells in absence of CPT; further: nearly all actives have a fitted effect of over 55% in size
Conditions: DT40 Tdp1-/- hTDP1 cells, no CPT, ATP luminescence, 48 h; series mostly up to 46.2 µM; activity change, negative = growth inhibition: at the top concentration
Summary of the method: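 No-CPT arm: Tdp1-/-;hTDP1 DT40 cells (400/well) plus compounds, incubated ≥48 hr at 37 °C. Readout CellTiter-Glo luminescence.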
On the % scale 0 is the no-effect control and ±100 the full control effect; potency means the concentration at half of the fitted maximal effect.

Compound	activity change, negative = growth inhibition	Potency
COc1ccccc1CNC(=O)Cn1c(=O)oc2cc(Cl)ccc21	–	18.4 µM (active)
CCOP(=O)(OCC)C(NC(=O)NC)C(N)=O (centres undefined)	20.8%	–
COC(=O)COc1cc(C)cc2oc(=O)c3c(c12)CCCC3	-4.59%	–
CCC(=NCCCO)c1c(O)n(-c2ccc(OC)cc2)c(=O)[nH]c1=O	–	inactive
O=C(O)c1cc[c]([Sb](=[O])([OH])[OH])cc1[N+](=O)[O-]	1.08%	–
Cc1cc(C)c2c(c1)NP(=S)(c1ccccc1)N2 (centres undefined)	-28.8%	–
CC(=O)NC(=O)NC(C)Cc1ccccc1 (centres undefined)	-2.12%	–
O=C(COC(=O)Cc1ccccc1)Nc1ccc(F)cc1	1.09%	–
CCOC(=O)CNC(=O)N1Cc2cc(N3CCCCC3)ccc2-n2nncc2C1	-1.8%	–
COc1ccc(-c2nc(CS(=O)CC(=O)N3CCC4(CC3)OCCO4)c(C)o2)cc1 (centres undefined)	2.45%	–
CCCCC(=O)N/N=C/c1c(O)n(-c2ccccc2)c(=O)[nH]c1=O	-10.2%	–
COc1cccc(N2C(=O)NC(=O)/C(=C\c3cn(C)c4ccccc34)C2=O)c1	-23%	–
COc1ccc(CNCCc2ccc3c(c2)OCO3)c(OC)c1OC	-22.3%	–
CCN1CCN(C(=O)Cc2coc3cc(C)cc(C)c23)CC1	-10.5%	–
O=C1CC(=O)N(Cc2ccccc2)C(=O)N1CCCCCCN1C(=O)CC(=O)N(Cc2ccccc2)C1=O	2.08%	–
C=CCn1c(O)c(/C=N/N2CCOCC2)c(=O)[nH]c1=S	3.41%	–
C[C@@H]1CC[C@@]2(OC1)O[C@H]1C[C@H]3[C@@H]4CC=C5C[C@@H](O)[C@H](O)C[C@]5(C)C4CC[C@]3(C)[C@H]1[C@@H]2C (some centres undefined)	–	18.4 µM (active)
Cc1ccc(C2CN(C)CC2C(=O)c2ccc(F)cc2)cc1 (centres undefined)	-12.1%	–
CCC1(c2ccccc2)C(=O)NC(=O)N(C)C1=O (centres undefined)	-2.29%	–
O=C(c1cc(S(=O)(=O)N2CCOCC2)ccc1F)N1CCC2(CC1)OCCO2	-19.4%	–
CSc1nc2ccc(C)cc2c(=O)n1-c1cccnc1	-9.55%	–
CCN1C(=O)C(=Cc2c(C)n(CC(=O)NCC3CCCO3)c3ccccc23)C(=O)N(CC)C1=S (centres undefined)	-23%	–
CC[C@H]1CN2CCc3cc(OC)c(OC)cc3[C@@H]2C[C@@H]1C[C@H]1NCCc2cc(OC)c(OC)cc21	–	150 nM (active) and 36.6 nM (active)

Compound	activity change, negative = growth inhibition	Potency
COc1ccc(CCn2c(O)c(C=NCCCn3ccnc3)c(=O)[nH]c2=O)cc1OC	0.022%	–
CCN1C(=O)NC(=O)C2(CCCC2)C1=O	-4.11%	–
CCOC(=O)c1c(C)c(C(=O)N2CCC3(CC2)OCCO3)c(C)n1CC	4.35%	–
C=CCN(CC=C)C(=O)Nc1ccc(OCC)cc1	-15.1%	–
c1cncc(CNC2=NCCC2)c1	-15%	–
CCCCCn1c(=O)c(C(=O)NCc2ccccn2)c(O)c2ccccc21	–	20.6 µM (active)
COc1cccc(C(=O)N2C[C@H]3C[C@@H](C2)c2cccc(=O)n2C3)c1	9.44%	–
CCN1CCN(Cc2cc(OC)c3c(c2)OCO3)CC1	1.57%	–
CC(=CCOc1ccc2ccc(=O)oc2c1)C1=CC(=O)C(C)(C)O1	–	3.26 µM (active)
COP(=O)(OC)C(NC(=O)c1ccc(C)cc1)C(Cl)(Cl)Cl (centres undefined)	4.88%	–
Cc1ccc(C(C)C)c(OCC(=O)N2CCN(CC(=O)N3CCOCC3)CC2)c1	-17.4%	–
COc1ccc(C(=O)C2CCCN(Cc3ccc(C)s3)C2)cc1OC (centres undefined)	–	14.6 µM (active)
COc1cc(-n2c(=S)[nH]c3ccc(C)cc3c2=O)c(Cl)cc1Cl	–	18.4 µM (active)
COC(=O)CN1C(=O)C2(C(C(=O)OC)=C(N)Oc3ccccc32)C2=C1CC(C)(C)CC2=O (centres undefined)	-26.2%	–
C[C@@H]1C[C@@H]2O[C@H]2/C=C\C=C\C(=O)Cc2c(Cl)c(O)cc(O)c2C(=O)O1	–	0.164 µM (active)
COC([CH2][Hg])CNC(=O)c1ccccc1OCC(=O)O (centres undefined)	–	1.68 µM (active)
COc1c(O)ccc2c1-c1c3c(cc4c1C(C2)N(C)CC4)OCO3 (centres undefined)	-13%	–
Cc1cc(N2C(=O)C3CCCN3C2c2ccc(Cl)c(Cl)c2)no1 (centres undefined)	6.03%	–
Nc1ccc(C(=O)N/N=C2/CN3CCC2CC3)cc1	0.916%	–
CNCC[C@H](Oc1ccc(C(F)(F)F)cc1)c1ccccc1	–	8.41 µM (active) and 14.6 µM (active)
Cn1c(O)c(C=Nc2ccc3c(c2)CCC3)c(=O)n(C)c1=O	-14.2%	–
COc1ccc(-c2nn(CCC#N)cc2C(=O)Nc2ccc(C(C)=O)cc2)cc1	5.46%	–
COc1ccc(N=Cc2c(O)n(C)c(=O)[nH]c2=O)cc1	13.5%	–

Compound	activity change, negative = growth inhibition	Potency
Cc1ccc(-n2c(-c3ccc([N+](=O)[O-])cc3)nc3ccccc3c2=O)cc1	–	8.2 µM (active)
Cc1cccc(Cn2cccc(C(=O)Nc3ccc4c(c3)OCCO4)c2=O)c1	–	20.6 µM (active)
CCN1C[C@]2(COC)C(O)C[C@H](OC)[C@@]34C5C[C@]6(O)C(OC)C(O)[C@](OC(C)=O)(C5C6OC(=O)c5ccccc5)C(C(OC)C23)C14 (some centres undefined)	2.58%	–
O=C(COc1ccccc1Cl)Nc1ccc2nc(SCC(=O)N3CCCC3)sc2c1	–	16.4 µM (active)
Cc1cc(C(=O)OCC(=O)Nc2c(F)cccc2F)c(C)n1C1CC1	2.09%	–
C/C=C/CC1(CC)C(=O)NC(=S)NC1=O	-15.3%	–
CN(c1ccccc1)c1ccc([N+](=O)[O-])c2nonc12	–	16.4 µM (active)
COP(=O)(NS(=O)(=O)c1ccccc1)OC	10.3%	–
CN(C)/C=C(\C=[N+](C)C)c1[nH]ncc1[N+](=O)[O-]	7.97%	–
CN(C)CC1CCCCC1=O (centres undefined)	–	13 µM (active)
COC(=O)C1=C(c2ccc(Cl)c(C(F)(F)F)c2)C[C@@H]2CC[C@H]1N2C(=O)NC(C)C	–	20.6 µM (active)
C1CC[C@H]([C@@]23C[C@H](C[C@H]4CCCN[C@H]42)[C@@H]2CCCCN2C3)NC1	-7.17% [at 9.04 µM]	–
O=c1[nH]c(=S)[nH]c(O)c1/C=C1\C=Nc2ccccc21	–	9.2 µM (active)
CCN(CC)CCOC(=O)c1cc2cc(COC)ccc2o1	2.59%	–
CCOP(=O)(OCC)C(Nc1cccc(C)c1)c1ccc(F)cc1 (centres undefined)	–	16.4 µM (active)
O=S(=O)(O)C(F)(F)C(F)(F)C(F)(F)C(F)(F)F	-14.9% [at 92.5 µM]	–
COc1ccccc1OC(=O)c1ccc(C)c(S(=O)(=O)N2CCOCC2)c1	-10.1%	–
CN1CCc2cc3c(cc2[C@H]1[C@@H]1OC(=O)c2c1ccc1c2OCO1)OCO3	-0.502%	–
CC(=O)NCC1=C(c2ccc3ccccc3c2)C[C@@H]2CC[C@H]1N2Cc1ccco1	–	23.1 µM (active)
O=C(CCC(=O)N1C[C@H]2C[C@@H](C1)c1cccc(=O)n1C2)NCc1ccccc1C(F)(F)F	-0.958%	–
CN(C)S(=O)(=O)c1cc(C(=O)N2CCC(C(=O)O)(c3ccccc3)CC2)ccc1Cl	-3.11%	–
Cc1cc(OCc2cc(C(=O)O)oc2C)c2c3c(c(=O)oc2c1)CCCC3	-14.6%	–
c1ccc2sc(N3CCNCC3)nc2c1	-0.512%	–
